# Data reported in the supplement of paper PMC3334620.
# In all, about 33,000 sequences were measured (“E-score (-0.5 to 0.5)”: median about -0.035, highest 2% from about 0.34 on). Shown is part of a subset that was picked to be rich in the highest values.
# Molecular target: T1, Mot3 (UniProt P54785)
# T1 sequence: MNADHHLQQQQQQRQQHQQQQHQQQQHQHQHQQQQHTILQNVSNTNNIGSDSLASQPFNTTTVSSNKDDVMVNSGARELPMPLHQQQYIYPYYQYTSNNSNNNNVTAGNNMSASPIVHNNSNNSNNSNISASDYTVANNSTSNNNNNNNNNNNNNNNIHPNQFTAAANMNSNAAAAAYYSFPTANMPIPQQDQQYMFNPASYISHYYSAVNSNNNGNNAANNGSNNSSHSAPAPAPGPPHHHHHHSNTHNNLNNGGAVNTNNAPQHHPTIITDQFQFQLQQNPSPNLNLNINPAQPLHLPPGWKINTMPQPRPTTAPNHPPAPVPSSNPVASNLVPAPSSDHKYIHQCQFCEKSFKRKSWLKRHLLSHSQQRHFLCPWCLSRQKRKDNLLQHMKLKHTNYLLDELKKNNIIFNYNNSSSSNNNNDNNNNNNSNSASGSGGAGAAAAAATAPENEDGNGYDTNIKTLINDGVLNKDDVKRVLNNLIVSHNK
# Assay: PBM E-score (8-mer binding enrichment) (E-score (-0.5 to 0.5)); higher = stronger / more preferred TF binding
# Details: protein concentration: 200 nM; construct: GST-full length
# In short: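 Yeast transcription factors carrying a GST tag, as full-length proteins or DNA-binding domains, were produced by PURExpress in vitro transcription/translation. About 100-200 nM protein was applied to universal all-10-mer Agilent arrays, double-stranded by primer extension on fresh or once-stripped slides. Bound protein was detected with fluorescent anti-GST, and scans were normalised with masliner. The Universal PBM Analysis Suite gave each ungapped eight-base word, pooled with its reverse complement, an E-score, a modified Wilcoxon-Mann-Whitney statistic.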
row,Sequence,PBM E-score
1,CGTTTGAG,-0.0011
2,ATCTAAAG,0.136
3,CTATACAC,0.254
4,CCTTGTAA,0.392
5,GTGGATGA,-0.0229
6,CCAAAGGC,0.145
7,ACCCATAA,-0.196
8,GGCAGGCA,0.481
9,CTGTGTAC,0.294
10,ATGTATTG,0.303
11,CCCACAGA,-0.053
12,AAATAGCG,0.11
13,CGTACCTC,-0.144
14,AGCCTAAA,0.178
15,GGTACCTA,0.424
16,GCTACAGC,-0.167
17,GTAATCCA,0.225
18,ACAGGTAC,0.423
19,CGTGTAGA,0.414
20,GGAGGTAC,0.0528
21,CTCTAGCA,-0.0349
22,CCTGTAAG,0.282
23,GCCTACAC,0.344
24,CTACACTC,0.0954
25,GACGCCCA,-0.158

row,Sequence,PBM E-score
1,ATCTACAG,0.0501
2,ATTACACC,0.299
3,CTTACAAA,0.15
4,ACACTGGC,0.00843
5,AGTACCAG,-0.106
6,AGTCCGAT,-0.158
7,ACACAGGC,0.354
8,AGCGTGCA,0.092
9,GATTACAA,0.359
10,ACGTGTGA,0.184
11,TAAAGTCA,0.0168
12,AAGGTATG,0.0554
13,CCAGGTAC,0.238
14,AACACGAA,0.33
15,CTGTAGGC,0.285
16,AAGTCCGT,-0.0474
17,CTTTACAA,0.326
18,CCTGTGCC,0.361
19,TCATGTAA,0.414
20,TGGAAGAA,0.00562
21,AAGACGGC,-0.265
22,CCAGCTTC,-0.187
23,GTGTAATA,0.375
24,CTGTAAAA,0.302
25,ACGTAACG,0.0865

row,Sequence,PBM E-score
1,AGGCACGG,0.491
2,TGCGTAAA,0.342
3,AGAGGAAA,0.0488
4,AGTTGGAC,0.0582
5,ACAACCAA,0.00653
6,CTAACCCA,-0.0185
7,AGGAAATC,0.373
8,CTCGTGGA,-0.234
9,CTATGTAA,0.41
10,CTAGGATC,-0.0652
11,CGGAACCC,-0.0527
12,AACACATA,0.312
13,AAGATCTC,-0.0117
14,GTGCGTAA,0.356
15,ACACGATA,0.345
16,CACAGAAG,-0.00641
17,TCAAGGGA,-0.213
18,GGGCACGA,0.163
19,CCGTGTTA,0.376
20,ATGGAGGA,0.0248
21,ATGTTAAG,0.37
22,GCGTCCCC,-0.362
23,GCGCCTTA,0.31
24,CACAACAC,0.302
25,AATGTACA,0.292

row,Sequence,PBM E-score
1,CTTTACAC,0.415
2,AGTGCCAG,-0.0756
3,AATGTGTA,0.289
4,CCACACCG,-0.0267
5,TCATTAGA,0.0474
6,GACCTCGA,-0.139
7,AGCATCCT,-0.268
8,ACTAGGTG,0.125
9,GATTTCGC,0.167
10,GTTGTTAA,0.275
11,GAGGCTAA,-0.134
12,CAAGGATG,0.121
13,ACCACGGC,-0.108
14,CCACGGTA,-0.191
15,ATCAACTG,-0.0772
16,GTTACAAA,0.223
17,AAGTTCCG,0.0427
18,CCTGTAAC,0.295
19,GAAGCTAC,-0.0982
20,ACGTGTTA,0.351
21,CCGGCGAC,-0.266
22,GACAGCCA,-0.186
23,GACATGAA,0.274
24,CTTGCCGC,-0.231
25,AAAGGCGG,0.0743

row,Sequence,PBM E-score
1,GTATGTAA,0.404
2,CCAGGCAC,0.487
3,GATTACGC,0.23
4,CGCCTGCA,0.23
5,ACCTAGGT,0.124
6,ATTGGAGA,-0.179
7,CGTGTGCC,0.23
8,GGAGACCC,-0.0421
9,AACTCTAG,0.00906
10,CATCTGGC,-0.139
11,CCTCTTGC,0.0662
12,ATGCAAAG,0.128
13,ATGTTAAA,0.392
14,ACCATGTA,0.404
15,ACTTTCCC,0.0581
16,ATACACGG,0.375
17,GCATGTAC,0.321
18,GTTAGGGA,-0.113
19,CGCCTGAA,0.297
20,AGCCTCCA,-0.369
21,ATCATGTG,0.198
22,GTGCGGTA,-0.0948
23,GCCGTGCA,-0.0598
24,TAAGGCAA,0.472
25,CAAGGGGC,-0.148

row,Sequence,PBM E-score
1,TAGGCAGA,0.136
2,CTAGAACC,-0.0352
3,ACGTAATA,0.35
4,TTAGGCAA,0.481
5,GACCTACA,0.045
6,GCGCGTAC,0.117
7,ATATTGGA,0.0164
8,AACCAAAT,0.127
9,GGAGGAAA,0.0847
10,GAATCTAA,-0.0012
11,ATATACGA,0.14
12,AATAGCCA,-0.0713
13,TTCGGCAA,0.0952
14,TACTGAAA,0.037
15,CAGTACTG,-0.132
16,GGGTAGTA,-0.109
17,GTAACATA,0.26
18,ACATGTTC,0.295
19,ACAACGAT,0.155
20,CAACACGG,0.302
21,AAGAGAAC,0.0546
22,TACATACA,0.355
23,ATACATGA,0.363
24,GGTTTTAC,0.154
25,ATGCCCAA,-0.0977

row,Sequence,PBM E-score
1,GACATATA,0.125
2,ATGTGTAA,0.352
3,CGCCTAAC,0.152
4,CAGCGAGG,-0.276
5,AGTCTGAA,-0.204
6,TGGAACCA,-0.133
7,GAAGGCCC,0.122
8,GAACATGC,0.202
9,AGTGTGTA,0.247
10,GTAGAAGA,-0.00994
11,ACCATTTC,-0.123
12,GTGTATAA,0.343
13,ATCAGGCG,0.0225
14,AATAGGCC,-0.0184
15,CTTAAGAC,-0.0312
16,TACCTGCA,0.403
17,AGAGAATC,-0.0691
18,ACACTCCA,-0.141
19,CGGAAACC,-0.352
20,GCACTCCC,-0.112
21,AGTATCCA,-0.198
22,ACACAGGG,0.213
23,AGAGTGGA,-0.0533
24,CATGTGTA,0.331
25,ATTACATC,0.356
